Laboratory results as given in the supplement of paper PMC11624193, “Coupling cellular drug-target engagement to downstream pharmacology with CeTEAM” (Nature Communications, 2024).
Counter-ions that a name gives are not always drawn. A number with no mark means an inactive call.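 How the source made its calls: active = log2 fold change beyond 2 SD from the library mean after excluding viability outliers; inactive = within 2 SD.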

Biological target: PARP1 L713F-nLuc biosensor (HCT116) (UniProt P09874)
Sequence (P09874 whole entry L713F, looked up): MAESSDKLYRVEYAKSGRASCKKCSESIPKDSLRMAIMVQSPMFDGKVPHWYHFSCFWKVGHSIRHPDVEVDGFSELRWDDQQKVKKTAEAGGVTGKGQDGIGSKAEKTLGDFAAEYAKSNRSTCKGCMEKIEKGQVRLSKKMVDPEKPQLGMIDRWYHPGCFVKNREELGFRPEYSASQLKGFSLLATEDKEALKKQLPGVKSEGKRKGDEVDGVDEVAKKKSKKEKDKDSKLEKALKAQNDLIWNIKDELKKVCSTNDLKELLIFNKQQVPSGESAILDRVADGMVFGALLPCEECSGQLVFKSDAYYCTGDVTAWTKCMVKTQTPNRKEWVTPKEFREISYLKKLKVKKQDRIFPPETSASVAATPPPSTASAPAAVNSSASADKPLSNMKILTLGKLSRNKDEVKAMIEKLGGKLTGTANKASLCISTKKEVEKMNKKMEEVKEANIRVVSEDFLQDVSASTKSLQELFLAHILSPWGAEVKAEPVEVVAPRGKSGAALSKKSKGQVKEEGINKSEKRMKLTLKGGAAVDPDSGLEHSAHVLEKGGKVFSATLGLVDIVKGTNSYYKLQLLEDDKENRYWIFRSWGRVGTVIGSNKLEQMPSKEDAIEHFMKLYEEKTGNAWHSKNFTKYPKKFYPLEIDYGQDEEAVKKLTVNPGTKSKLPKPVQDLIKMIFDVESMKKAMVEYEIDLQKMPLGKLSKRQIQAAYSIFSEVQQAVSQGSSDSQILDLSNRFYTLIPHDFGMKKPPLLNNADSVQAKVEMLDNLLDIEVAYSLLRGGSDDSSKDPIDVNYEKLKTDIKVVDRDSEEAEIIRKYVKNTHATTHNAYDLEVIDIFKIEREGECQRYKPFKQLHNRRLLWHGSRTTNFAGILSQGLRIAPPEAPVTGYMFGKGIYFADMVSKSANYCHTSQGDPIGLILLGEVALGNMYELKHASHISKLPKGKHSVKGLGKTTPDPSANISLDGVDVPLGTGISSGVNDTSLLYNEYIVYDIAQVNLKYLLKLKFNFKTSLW
Assay: PARP1 L713F-nLuc/akaLuc ratio relative to DMSO control (biosensor stabilization) (fold change); higher = more PARP1 biosensor stabilization (target engagement / stabilizer), active = hit call of the paper
Conditions: 24 h
[1] = stock concentration (mM; final µM = stock mM x 1): 2
[2] = stock concentration (mM; final µM = stock mM x 1): 10

SMILES	PARP1 L713F-nLuc/akaLuc ratio [1]	PARP1 L713F-nLuc/akaLuc ratio [2]
CN(C(=O)c1ccc(F)cc1C(F)(F)F)C1CCN(c2nnc(-c3ccnn3C)c3ccccc23)CC1	1.11	
O=C(CCCCCCC(=O)NO)NO [Suberoyl bis-hydroxamic acid]		0.788
CN(C)CCCCC(=O)Nc1ccc(NC(=S)NC(=O)c2ccc(C(C)(C)C)cc2)cc1 [Tenovin-6 (Hydrochloride)]		0.665
C=CC(=O)Nc1cc2c(Nc3ccc(F)c(Cl)c3)ncnc2cc1OCCCN1CCOCC1 [Canertinib (CI-1033)]	1.01	
CCCCNC(=N)NC(=N)N [Buformin (hydrochloride)]		0.782
C[C@@H]1C[C@H]2[C@@H]3CCC4=CC(=O)C=C[C@]4(C)[C@@]3(F)[C@@H](O)C[C@]2(C)[C@@]1(O)C(=O)CO [Dexamethasone (DHAP)]		1.03
Cc1c(Cn2c(C)nc3c(C(=O)O)cc(N4CCOCC4)cc32)cccc1C(F)(F)F		1.38
C[C@H](NC(=O)/C(C#N)=C/c1cccc(Br)n1)c1ccccc1		0.804
CCNC(=O)NCCSC[C@H]1O[C@@H](n2cnc3c(N)ncnc32)[C@H](O)[C@@H]1O		0.751
CN1CCCN(C(=O)c2cccc(-c3ccc(/C=C4/C(=O)Nc5ccc(Cl)cc54)o3)c2)CC1 [CX-6258 (hydrochloride)]		0.53
COc1ccc(CN2CCC(c3ccc4nc(C(=O)N5CCN(Cc6ccc(C(F)(F)F)cc6)CC5)[nH]c4c3)CC2)cn1		0.348
O=C1CCC(N2C(=O)c3ccccc3C2=O)C(=O)N1 (configuration not stated) [Thalidomide]		0.757
CN(C)C(=N)NC(=N)N [Metformin HCl]		0.701
CS(=O)(=O)CCNCc1ccc(-c2ccc3ncnc(Nc4ccc(OCc5cccc(F)c5)c(Cl)c4)c3c2)o1 [Lapatinib]		0.617
O=C(CNC(=O)[C@H](COP(=O)(O)O)NC(=O)CCc1c[nH]c2ccccc12)NCCCCc1ccccc1		1.08
c1cc(-c2cnn3cc(-c4ccc(OCCN5CCCCC5)cc4)cnc23)ccn1 [Dorsomorphin (dihydrochloride)]		1.8
CC(C)n1cnc2c(NCCc3ccc(O)cc3)nc(-c3csc4ccccc34)nc21 [StemRegenin 1 (SR1)]		0.788
C[C@H](Nc1cc(-c2cnn(C)c2)cc(Nc2cnccn2)n1)c1ccc(F)cc1 [Ilginatinib (maleate)]		0.614
O=c1ncn2nc(Sc3ccc(F)cc3F)ccc2c1-c1c(Cl)cccc1Cl		0.808
O=c1c(O)c(-c2ccc(O)c(O)c2)oc2cc(O)ccc12 [Fisetin]		0.701
C=CC(=O)N1C[C@@H](Nc2ncnc3[nH]ccc23)CC[C@H]1C [(2R,5S)-Ritlecitinib]		1.05
Cc1nc(=O)c2cc(CN(C)c3ccc(C(=O)N[C@@H](CCC(=O)O)C(=O)O)s3)ccc2[nH]1 [Raltitrexed]		1.07
Cn1c(Nc2ccc(C(F)(F)F)cc2)nc2cc(Oc3ccnc(-c4ncc(C(F)(F)F)[nH]4)c3)ccc21		0.546
N#CCNC(=O)c1ccc(-c2ccnc(Nc3ccc(N4CCOCC4)cc3)n2)cc1 [Momelotinib (CYT387)]		0.585

SMILES	PARP1 L713F-nLuc/akaLuc ratio [1]	PARP1 L713F-nLuc/akaLuc ratio [2]
Nc1ccc(S(=O)(=O)NCCc2ccccc2)cc1		0.888
O=C(O)c1cccc(CN2C(=O)/C(=C(\c3ccccc3)c3ccc(Cl)cc3)c3ccccc32)c1		1.18
COc1cc(OC)c2c(=O)[nH]c(-c3cc(C)c(OCCO)c(C)c3)nc2c1 [Apabetalone]		1.28
CC(C)c1cccc(=O)c(O)c1 [Hinokitiol]		0.993
Cc1ccc(=O)n(-c2ccccc2)c1 [Pirfenidone]		0.824
CCc1cc(O)c(F)cc1-c1ccc2c(-c3nc4c([nH]3)CN(C3CCN(C)CC3)CC4)n[nH]c2c1 [JAK-IN-5 (hydrochloride)]	0.581	
CO[C@@]12[C@H](COC(N)=O)C3=C(C(=O)C(C)=C(N)C3=O)N1C[C@@H]1N[C@@H]12 [Mitomycin C]		1.07
Cn1cccc1/C=C1\C(=O)NC(=O)c2ccccc21		3.34 (active)
O=C(NCC1(c2nc(-c3ccccc3)cs2)CCOCC1)c1cccc(-c2noc(C(F)(F)F)n2)c1		0.465
COc1ccc(S(=O)(=O)Nc2cc(-c3csc(C#N)c3)ccc2C)cc1		1.24
COc1ccccc1C(=O)Nc1cc2c(cc1N1CCCC1)n(C)c(=O)n2C		0.797
O=C(O)c1ccc2c(c1)nc(Nc1cccc(Cl)c1)c1ccncc12 [Silmitasertib (CX-4945)]		0.822
COc1cc(/C=C/C(=O)CC(=O)/C=C/c2ccc(O)c(OC)c2)ccc1O [Curcumin]		1.12
Cc1nc(C(=O)NCC(=O)O)c(O)c2ccc(Oc3ccccc3)cc12 [Roxadustat]		1.02
Cc1c(-c2cnccn2)ssc1=S [Oltipraz]		0.846
C[C@@H]1CCN(C(=O)CC#N)C[C@@H]1N(C)c1ncnc2[nH]ccc12		0.783
Cn1cc(-c2cnn3c(N)c(Br)c([C@@H]4CCCNC4)nc23)cn1	2.66	
CNC(=O)c1ccc(-c2cnc3ncc(Cc4ccc5ncccc5c4)n3n2)cc1F	0.95	
CNC(=O)c1ccc(N2C(=S)N(c3ccc(C#N)c(C(F)(F)F)c3)C(=O)C2(C)C)cc1F [Enzalutamide (MDV3100)]		0.993
COc1cc2ncnc(Oc3cccc(NC(=O)Nc4cc(C(C)(C)C(F)(F)F)on4)c3)c2cc1OC		1.02
Cc1cc(N2C[C@@H](C)N[C@@H](C)C2)ncc1-c1ccc(-c2nc3c(ccn3C)c(=O)[nH]2)cc1		1.15
COc1ccc2c(Oc3ccc4c(C(=O)Nc5ccccc5N)cccc4c3)ccnc2c1 [Chiauranib]		0.819
CN(C)Cc1ccc(-c2nc3cccc4c3n2CCNC4=O)cc1		8.09 (active)
O=C(O)c1ccc(-c2c[nH]c3ncc(-c4ccccc4)cc23)cc1C1CCCC1		0.793

SMILES	PARP1 L713F-nLuc/akaLuc ratio [1]	PARP1 L713F-nLuc/akaLuc ratio [2]
CCN1CCN(Cc2ccc(Nc3ncc(F)c(-c4cc(F)c5nc(C)n(C(C)C)c5c4)n3)nc2)CC1 [Abemaciclib]		0.621
CCCCCCCCc1ccc(CCC(N)(CO)CO)cc1 [Fingolimod (FTY720) HCl]		0.577
O=C(c1ccc(/C=C/c2n[nH]c3ccccc23)cc1)N1CCNCC1		1.3
NC(=O)c1cccc(-c2cccc(OC(=O)NC3CCCCC3)c2)c1		1.05
CC1(C)C=Cc2cc(CCn3c4ccccc4c4ccccc43)cc(C=O)c2O1		1.78
CN1CCN(CCOc2cc(OC3CCOCC3)c3c(Nc4c(Cl)ccc5c4OCO5)ncnc3c2)CC1 [Saracatinib (AZD0530)]		0.92
CCN(CCCOc1ccc2c(Nc3cc(CC(=O)Nc4cccc(F)c4)[nH]n3)ncnc2c1)CCOP(=O)(O)O [Barasertib]		1.15
N[C@@H]1CCCN(c2c(/C=C3\SC(=O)NC3=O)cccc2-c2ccccc2)C1		0.726
CN(C)CCOc1ccc(/C(=C(/CCCl)c2ccccc2)c2ccccc2)cc1 [Toremifene Citrate]		0.791
N#Cc1c(N2CCCC2)nc(N)c2c(N)nc(N3CCCC3)cc12		1.1
CNS(=O)(=O)Nc1nccc(Cc2c(C)c3ccc(Oc4ncccn4)cc3oc2=O)c1F		0.435
CN1CCN(c2ccc(-c3cccc(CN4CCOCC4)c3)cc2NC(=O)c2c[nH]c(=O)cc2C(F)(F)F)CC1		0.636
Cc1csc(-c2nnc(Nc3ccc(Oc4ncccc4-c4ccnc(N)n4)cc3)c3ccccc23)c1		1.02
CNC(=O)c1cc(COc2nnc(Nc3ccc(Cl)cc3)c3ccoc23)ccn1 [Telatinib]		1.17
Cn1cc(-c2ccc(F)c(C(F)(F)F)c2)nc1C1CCN(c2ncnc3[nH]ncc23)CC1	0.945	
Cc1ncccc1-c1cnc(NCc2c(F)ccc3c2CCO3)n2cnnc12		1.39
CC(C)N(CCCNC(=O)Nc1ccc(C(C)(C)C)cc1)C[C@H]1O[C@@H](n2ccc3c(N)ncnc32)[C@H](O)[C@@H]1O		2.19
C[C@H]1CCCN1Cc1nc2cc(NC(=O)c3ccc4c(cnn4C)c3)ccc2[nH]1		0.788
NC(=O)c1cccc2cn(-c3ccc([C@@H]4CCCNC4)cc3)nc12 [Niraparib]		4.32 (active)
CCNc1nc(Nc2cc(F)c(C(=O)N3CCOCC3)cc2OC)ncc1C(F)(F)F		0.683
NC(=O)c1cccc2cn(-c3ccc([C@@H]4CCCNC4)cc3)nc12 [Niraparib (MK-4827)]		6.42 (active)
C=C(C)[C@@H]1CCC(C)=C[C@H]1C1=C(O)C(=O)C(CCCCC)=C(NCc2ccccc2)C1=O		1.39
CC[C@]1(O)C[C@@H]2CN(CCc3c([nH]c4ccccc34)[C@@](C(=O)OC)(c3cc4c(cc3OC)N(C)[C@H]3[C@@](O)(C(=O)OC)[C@H](OC(C)=O)[C@]5(CC)C=CCN6CC[C@]43[C@@H]65)C2)C1 [Vinblastine sulfate]		1.03
CC(C)Cn1cnc2c(N)nc3ccccc3c21 [Imiquimod]	1.02	
